Active and inactive are the calls of the source. How the source made its calls: active means hit-call score of the fitted dose curve at least 0.9, where 1 is the maximum; inactive means score below 0.9.
Each molecule was assayed on TIMP1, TIMP1 (gene 7076) (assay: LTEA_HepaRG_TIMP1: Life Technologies and Expression Analysis (LTEA) Assay for TIMP1 using HepaRG (AID 2283534;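 on outcome: TaqMan qRT-PCR signal normalized to ACTB GAPDH and POLR2A housekeeping genes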)). Conditions: mRNA level, 48 h; actives raise or lower the signal.
Procedure: LTEA_HepaRG is a cell based, multiplexed-readout assay that uses HepaRG, a human liver cell line, with measurements taken at 48 hours after chemical dosing on a 96-well plate.LTEA_HepaRG_TIMP1 is one of 102 assay component(s) measured in the LTEA HepaRG cell culture assay. It is a marker of Cell proliferation, survival, death.Data from the assay component LTEA_HepaRG_TIMP1 was analyzed into 1 endpoint. This assay endpoint, LTEA_HepaRG_TIMP1, was analyzed with bidirectional fitting relative to DMSO as the negative control and baseline of activity. Using a type of inducible reporter, measures of mRNA induction for gain or loss-of-signal activity can be used to understand regulation of transcription factor activity. To generalize the intended target to other relatable targets, this assay endpoint is annotated to the protease inhibitor intended target family, where the subfamily is metalloproteinase inhibitor.
A total of 1060 chemcials from the ToxCast library were tested in eight-point concentration-response experiments. Cell culture and cytotoxicity assays were conducted at Thermo Fisher Scientific's Custom Services facility (Madison, WI). A single lot of human HepaRG cells (Thermo Fisher Scientific, Frederick, MD) was used for the cell culture experiments. 96-well format collagen type I coated plates of human HepaRG cells were prepared using established methods. Briefly, cryopreserved HepaRG cells were thawed, plated at a density of approximately 100,000 cells/well in HepaRG Thaw, Plate, and General Purpose media (HPRG770, Thermo Fisher Scientific), and incubated for 48 hours. 0.5% DMSO was selected as vehicle control to balance the requisite need of DMSO in HepaRG cultures to maintain differentiation (for example, baseline metabolism, proportions of hepatocytes vs. cholangiocytes), while enabling further hepatic receptor pathway activation (for example, PXR and CAR) in response to chemical exposure. 48 hours after plating, the culture medium was replaced with HepaRG Serum-Free Incudtion Media. Cells were exposed to each test chemical in duplicate and maintained in CO2 incubators for another 48 hours. Chemical plates were thawed to room temperature and 200x concentrations of treatment groups were prepared. 8-point conentration-reponse curves were made with the highest exposure at 100 uM, followed by half-log dilutions, all in 0.5% DMSO. Each test plate contained variouse controls, induction positive controls (1mM phenobarbital), cytotoxicity positive controls ([…] aflatoxin B1), vehicle controls (0.5% DMSO), and total lysis controls (0.5% DMSO). Cell morphology images were taken using an Essen IncuCyte FLR automated microscope, with six 96-well plates imaged in about 24 minutes. Images were captured and exported and JPEG files. Spent culture media was transfered to black-well plates for the LDH assay, and remaining media was sorted at -80 C for later use. Cells were treated with RLT buffer and frozen until shipped for gene expression analysis. Total RNA was isolated from the cell suspension in 75 uL of Buffer RLT (Qiagen, Germantown, MD 20874) by Quintiles/Expression Analysis (Durham, NC) using a custom isolation procedure. Total RNA from each plate well was transferred to a preamplification plate. Fluidigm's 96.96 Dynamic ArrayTM (Fluidigm, Amsterdam, the Netherlands) technology was used for gene expression analyses by quantitative reverse transcription polymerase chain reaction (qRT-PCR, performed by Quintiles/Expression Analysis, Durham, NC)89. Standard TaqManTM Assays (Applied Biosystems/ThermoFisher Scientific, Foster City, CA) were used to assess the expression of 93 genes selected based on their selectivity and sensitivity to important hepatic receptors known to be modulated by environmental chemicals; importance in human hepatocyte functionality; and hepatotoxicity. […]

| SMILES | outcome | AC50 |
| --- | --- | --- |
| CCCCC(CC)COC(=O)c1ccc(C(=O)OCC(CC)CCCC)c(C(=O)OCC(CC)CCCC)c1 (stereo not given) | inactive | – |
| O=C(Oc1ccc(Br)cc1)N1CCN2CCC1CC2 | inactive | – |
| CCCSC(=O)N(CCC)CCC | inactive | – |
| C=CCc1ccc2c(c1)OCO2 | inactive | – |
| O=C(N[C@H](c1ccccc1)[C@@H]1CN2CCC1CC2)c1c(Cl)ccc(C(F)(F)F)c1Cl | – | 64.9 µM (active) |
| CCOc1cccc(C2(N3CCN(c4ccccc4)CC3)CCC(C)CC2)c1 (stereo not given) | inactive | – |
| c1ccc(NNc2ccccc2)cc1 | inactive | – |
| Clc1ccc(C(c2ccc(Cl)cc2)C(Cl)Cl)cc1 | inactive | – |
| CC(O)CCO (stereo not given) | inactive | – |
| CC(C)(C)OOC(=O)c1ccccc1 | inactive | – |
| CCC(C)c1ccc(O)cc1 (stereo not given) | inactive | – |
| COC(=O)Nc1nc2ccccc2[nH]1 | inactive | – |
| CCCCOC(=O)c1ccccc1C(=O)OCc1ccccc1 | inactive | – |
| C[C@]12C=CC3=C4CCC(=O)C=C4CC[C@H]3[C@@H]1CC[C@@H]2O | inactive | – |
| O=C(Nc1ccccc1)c1ccccc1I | inactive | – |
| OCCCl | inactive | – |
| Cc1ccc(N=C=O)cc1N=C=O | inactive | – |
| c1ccc2c(c1)-c1cccc3cccc-2c13 | inactive | – |
| Nc1cc(Cl)cc(C(=O)O)c1Cl | inactive | – |
| Nc1ccc([N+](=O)[O-])cc1 | inactive | – |

| SMILES | outcome | AC50 |
| --- | --- | --- |
| Cc1ccc(N)c(N)c1 | inactive | – |
| [Cl-].[Cl-].[Hg+2] | inactive | – |
| COP(=S)(OC)SCN1C(=O)c2ccccc2C1=O | inactive | – |
| O=[N+]([O-])C(Br)(CO)CO | inactive | – |
| OCCOCCO | inactive | – |
| Brc1ccc(Oc2ccccc2)cc1 | inactive | – |
| ClC1=C(Cl)[C@]2(Cl)[C@H]3[C@H]([C@@H]4C=C[C@H]3C4)[C@@]1(Cl)C2(Cl)Cl | inactive | – |
| CN(C)C(=O)Nc1ccc(Cl)cc1 | inactive | – |
| Cn1cc(-c2ccccc2)c(=O)c(-c2cccc(C(F)(F)F)c2)c1 | inactive | – |
| O=[N+]([O-])c1ccc(Oc2ccc(Cl)cc2Cl)cc1 | inactive | – |
| CN(C)[C@@H]1C(=O)C(C(N)=O)=C(O)[C@@]2(O)C(=O)C3=C(O)c4c(O)cccc4[C@@](C)(O)[C@H]3C[C@@H]12 | inactive | – |
| CCCCCOC(=O)c1ccccc1C(=O)OCCCCC | inactive | – |
| CC(C)COC(=O)c1ccccc1C(=O)OCC(C)C | inactive | – |
| CCCCCCCCOC(=O)c1ccc(C(=O)OCCCCCCCC)c(C(=O)OCCCCCCCC)c1 | inactive | – |
| Cc1cccc(N)c1N | inactive | – |
| COc1cc(C=O)cc2c1[C@H](COC(N)=O)[C@]1(OC(C)=O)ON2C[C@H]2[C@@H]1N2C(C)=O | – | 2.63 µM (active) |
| CNC(=O)Oc1cccc2c1OC(C)(C)C2 | inactive | – |
| N#CC(Br)(Br)C(N)=O | inactive | – |
| ClC1=C(Cl)C2(Cl)C3C(Cl)C=CC3C1(Cl)C2(Cl)Cl (stereo not given) | inactive | – |
| CN(C)c1ccc(C(=O)c2ccc(N(C)C)cc2)cc1 | inactive | – |
